Source: ChEMBL document CHEMBL1961873, “Compounds: GSK PKIS; Assays: Nanosyn kinase panel” (2012)

Columns and labels:
[1] = target: T1, Inhibitor of nuclear factor kappa-B kinase subunit epsilon (Homo sapiens) (UniProt Q14164); conditions: at 1 µM;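 also: reported values are averaged percent inhibition figures against human IKKε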
T1 sequence (whole entry): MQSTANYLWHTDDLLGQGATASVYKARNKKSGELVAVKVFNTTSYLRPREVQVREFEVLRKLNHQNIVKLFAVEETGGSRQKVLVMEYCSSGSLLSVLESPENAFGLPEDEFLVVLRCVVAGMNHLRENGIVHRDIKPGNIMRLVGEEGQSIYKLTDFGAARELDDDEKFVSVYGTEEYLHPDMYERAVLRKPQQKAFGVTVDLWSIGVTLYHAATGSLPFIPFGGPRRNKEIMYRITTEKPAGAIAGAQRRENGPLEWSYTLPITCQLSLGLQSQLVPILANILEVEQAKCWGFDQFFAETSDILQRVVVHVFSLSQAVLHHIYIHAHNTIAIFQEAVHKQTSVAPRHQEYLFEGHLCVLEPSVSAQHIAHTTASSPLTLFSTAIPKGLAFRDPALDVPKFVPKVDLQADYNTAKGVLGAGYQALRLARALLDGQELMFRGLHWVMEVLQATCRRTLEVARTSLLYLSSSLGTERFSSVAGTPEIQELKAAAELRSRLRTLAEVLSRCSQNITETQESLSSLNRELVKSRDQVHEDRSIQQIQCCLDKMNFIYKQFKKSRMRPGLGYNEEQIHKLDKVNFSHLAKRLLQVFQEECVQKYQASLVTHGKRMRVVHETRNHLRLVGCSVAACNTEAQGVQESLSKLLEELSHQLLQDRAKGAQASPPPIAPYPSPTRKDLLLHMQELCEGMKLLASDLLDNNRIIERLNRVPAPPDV

[2] = target: T2, Serine/threonine-protein kinase Nek1 (Homo sapiens) (UniProt Q96PY6); conditions: at 0.1 µM
T2 sequence (whole entry): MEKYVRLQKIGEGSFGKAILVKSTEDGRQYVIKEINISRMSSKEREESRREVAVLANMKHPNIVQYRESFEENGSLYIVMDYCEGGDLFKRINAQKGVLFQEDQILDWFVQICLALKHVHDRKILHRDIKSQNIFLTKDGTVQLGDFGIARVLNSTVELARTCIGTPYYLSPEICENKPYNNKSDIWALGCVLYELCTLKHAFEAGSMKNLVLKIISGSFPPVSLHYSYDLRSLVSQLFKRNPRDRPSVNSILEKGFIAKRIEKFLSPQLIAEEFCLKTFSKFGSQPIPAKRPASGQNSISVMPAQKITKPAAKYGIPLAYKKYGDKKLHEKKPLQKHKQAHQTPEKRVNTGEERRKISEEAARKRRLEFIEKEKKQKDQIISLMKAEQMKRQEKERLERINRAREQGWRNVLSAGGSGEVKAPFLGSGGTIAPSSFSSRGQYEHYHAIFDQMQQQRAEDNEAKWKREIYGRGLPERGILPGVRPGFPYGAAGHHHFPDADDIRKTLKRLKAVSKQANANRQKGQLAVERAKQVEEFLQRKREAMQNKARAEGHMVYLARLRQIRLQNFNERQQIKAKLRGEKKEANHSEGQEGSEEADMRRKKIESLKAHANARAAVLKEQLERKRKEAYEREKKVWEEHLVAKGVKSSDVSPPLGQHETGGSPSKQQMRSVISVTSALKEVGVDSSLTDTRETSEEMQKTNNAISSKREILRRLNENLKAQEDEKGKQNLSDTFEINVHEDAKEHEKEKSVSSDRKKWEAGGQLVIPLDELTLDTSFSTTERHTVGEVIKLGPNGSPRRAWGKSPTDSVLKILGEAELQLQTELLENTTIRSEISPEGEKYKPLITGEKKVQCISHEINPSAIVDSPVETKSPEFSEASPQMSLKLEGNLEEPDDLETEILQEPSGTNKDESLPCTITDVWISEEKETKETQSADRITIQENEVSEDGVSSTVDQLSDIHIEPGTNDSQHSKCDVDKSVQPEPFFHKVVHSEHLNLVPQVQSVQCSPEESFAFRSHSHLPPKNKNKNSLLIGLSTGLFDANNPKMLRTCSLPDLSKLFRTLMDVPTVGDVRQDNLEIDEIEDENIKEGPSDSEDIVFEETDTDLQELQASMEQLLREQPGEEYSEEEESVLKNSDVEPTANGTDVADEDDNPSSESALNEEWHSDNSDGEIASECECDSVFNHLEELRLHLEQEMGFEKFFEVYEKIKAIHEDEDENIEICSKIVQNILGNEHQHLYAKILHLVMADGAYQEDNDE

[3] = target: T2, Serine/threonine-protein kinase Nek1 (Homo sapiens); conditions: at 1 µM
[4] = target: T3, Serine/threonine-protein kinase Nek2 (Homo sapiens) (UniProt P51955); conditions: at 0.1 µM
T3 sequence (whole entry): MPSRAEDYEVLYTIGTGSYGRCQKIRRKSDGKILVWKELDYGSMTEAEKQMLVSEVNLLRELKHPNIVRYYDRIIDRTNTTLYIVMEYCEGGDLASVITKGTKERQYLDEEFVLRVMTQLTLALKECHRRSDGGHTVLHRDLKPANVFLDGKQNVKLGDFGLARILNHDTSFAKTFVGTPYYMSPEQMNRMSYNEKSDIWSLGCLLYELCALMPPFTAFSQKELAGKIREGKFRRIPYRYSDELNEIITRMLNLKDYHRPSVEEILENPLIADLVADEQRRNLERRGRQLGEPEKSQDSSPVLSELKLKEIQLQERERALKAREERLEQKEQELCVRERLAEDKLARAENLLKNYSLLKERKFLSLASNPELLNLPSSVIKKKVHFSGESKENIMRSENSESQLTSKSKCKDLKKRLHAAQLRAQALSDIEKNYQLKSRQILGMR

[5] = target: T3, Serine/threonine-protein kinase Nek2 (Homo sapiens); conditions: at 1 µM
[6] = target: Serine/threonine-protein kinase Nek6 (Homo sapiens) (UniProt Q9HC98); conditions: at 0.1 µM
[7] = target: Serine/threonine-protein kinase Nek6 (Homo sapiens) (UniProt Q9HC98); conditions: at 1 µM
[8] = target: Serine/threonine-protein kinase Nek7 (Homo sapiens) (UniProt Q8TDX7); conditions: at 0.1 µM
[9] = target: Serine/threonine-protein kinase Nek7 (Homo sapiens) (UniProt Q8TDX7); conditions: at 1 µM
[10] = target: T4, Serine/threonine-protein kinase Nek9 (Homo sapiens) (UniProt Q8TD19); conditions: at 0.1 µM;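 also: reported value is the mean percent inhibition of NEK9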
T4 sequence (whole entry): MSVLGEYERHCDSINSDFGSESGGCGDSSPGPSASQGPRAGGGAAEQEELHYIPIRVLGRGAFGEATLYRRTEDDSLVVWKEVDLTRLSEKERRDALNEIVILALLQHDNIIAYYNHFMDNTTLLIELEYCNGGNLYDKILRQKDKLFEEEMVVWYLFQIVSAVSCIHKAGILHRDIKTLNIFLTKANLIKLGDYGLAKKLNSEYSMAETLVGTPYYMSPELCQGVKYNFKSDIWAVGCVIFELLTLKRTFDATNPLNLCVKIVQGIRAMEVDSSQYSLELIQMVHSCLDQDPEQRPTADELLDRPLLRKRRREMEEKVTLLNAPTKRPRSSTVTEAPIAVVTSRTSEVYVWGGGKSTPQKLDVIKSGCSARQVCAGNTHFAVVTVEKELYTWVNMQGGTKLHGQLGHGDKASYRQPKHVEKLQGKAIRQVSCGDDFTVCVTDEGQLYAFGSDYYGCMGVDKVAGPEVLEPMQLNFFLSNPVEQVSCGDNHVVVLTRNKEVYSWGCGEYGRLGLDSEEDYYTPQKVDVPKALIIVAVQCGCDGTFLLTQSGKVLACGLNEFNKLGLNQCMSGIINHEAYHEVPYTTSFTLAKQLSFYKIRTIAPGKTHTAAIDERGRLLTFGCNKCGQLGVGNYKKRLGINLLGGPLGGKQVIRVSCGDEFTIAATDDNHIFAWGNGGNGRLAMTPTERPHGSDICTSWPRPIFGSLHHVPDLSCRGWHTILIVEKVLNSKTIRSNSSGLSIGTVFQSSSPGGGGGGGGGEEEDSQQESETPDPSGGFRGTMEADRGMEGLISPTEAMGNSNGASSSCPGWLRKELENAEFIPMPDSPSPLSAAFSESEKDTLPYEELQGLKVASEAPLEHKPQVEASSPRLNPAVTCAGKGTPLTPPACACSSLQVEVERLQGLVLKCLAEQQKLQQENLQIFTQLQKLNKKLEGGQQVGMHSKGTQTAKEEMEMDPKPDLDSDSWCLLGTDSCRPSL

Chain of Serine/threonine-protein kinase Nek7 (Homo sapiens) (Q8TDX7 whole entry, looked up): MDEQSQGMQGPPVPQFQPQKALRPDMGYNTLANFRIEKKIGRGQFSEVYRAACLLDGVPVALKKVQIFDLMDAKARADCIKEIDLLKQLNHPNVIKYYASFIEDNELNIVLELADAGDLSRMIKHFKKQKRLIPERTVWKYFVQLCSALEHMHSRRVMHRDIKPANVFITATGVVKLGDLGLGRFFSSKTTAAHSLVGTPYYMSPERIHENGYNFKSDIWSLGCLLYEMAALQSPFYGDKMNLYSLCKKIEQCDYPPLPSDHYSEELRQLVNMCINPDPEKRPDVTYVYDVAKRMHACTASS
Chain of Serine/threonine-protein kinase Nek6 (Homo sapiens) (Q9HC98 whole entry): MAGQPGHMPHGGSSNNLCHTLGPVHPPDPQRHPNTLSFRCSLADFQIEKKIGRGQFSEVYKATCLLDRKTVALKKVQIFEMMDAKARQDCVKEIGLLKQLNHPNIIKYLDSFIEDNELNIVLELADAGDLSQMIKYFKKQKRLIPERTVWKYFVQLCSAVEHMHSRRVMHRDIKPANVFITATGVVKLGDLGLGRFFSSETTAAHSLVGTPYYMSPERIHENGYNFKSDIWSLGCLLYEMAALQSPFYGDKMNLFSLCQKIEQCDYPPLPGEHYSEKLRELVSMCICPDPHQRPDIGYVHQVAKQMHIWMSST

**Q.** Which inhibition [1] does the source give for `CCCN1CCC(Oc2cc(Nc3nc(Nc4cccc(F)c4C(N)=O)c4cc[nH]c4n3)c(OC)cc2Cl)CC1` here?
**A.** Its inhibition is -1.68%.

**Q.** And the inhibition [2]?
**A.** The inhibition was 0.59%.

**Q.** And the inhibition [3]?
**A.** Its inhibition is 0.62%.

**Q.** What about the inhibition [4] of the same compound?
**A.** The inhibition was -0.38%.

**Q.** What about the inhibition [5] of the same compound?
**A.** Its inhibition is 1.09%.

**Q.** And the inhibition [6]?
**A.** The inhibition was 0.14%.

**Q.** What about the inhibition [7] of the same compound?
**A.** Its inhibition is -2.04%.

**Q.** What about the inhibition [8] of the same compound?
**A.** Its inhibition is -8.48%.

**Q.** What about the inhibition [9] of the same compound?
**A.** The inhibition was 1.7%.

**Q.** And the inhibition [10]?
**A.** The inhibition was -0.6%.
